# According to ChEMBL document CHEMBL1961873, “Compounds: GSK PKIS; Assays: Nanosyn kinase panel” (2012):
# How the values were obtained:
# [1] = target: Mitogen-activated protein kinase kinase kinase kinase 4 (Homo sapiens) (UniProt O95819); conditions: at 1 µM;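 note: reported figure is an averaged inhibition value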
# [2] = target: Dual specificity mitogen-activated protein kinase kinase 1 (Homo sapiens) (UniProt Q02750); conditions: at 0.1 µM
# [3] = target: Dual specificity mitogen-activated protein kinase kinase 1 (Homo sapiens) (UniProt Q02750); conditions: at 1 µM
# [4] = target: Misshapen-like kinase 1 (Homo sapiens) (UniProt Q8N4C8); conditions: at 0.1 µM
# [5] = target: Misshapen-like kinase 1 (Homo sapiens) (UniProt Q8N4C8); conditions: at 1 µM
# [6] = target: T1, Serine/threonine-protein kinase 4 (Homo sapiens) (UniProt Q13043); conditions: at 0.1 µM
# T1 sequence (whole entry): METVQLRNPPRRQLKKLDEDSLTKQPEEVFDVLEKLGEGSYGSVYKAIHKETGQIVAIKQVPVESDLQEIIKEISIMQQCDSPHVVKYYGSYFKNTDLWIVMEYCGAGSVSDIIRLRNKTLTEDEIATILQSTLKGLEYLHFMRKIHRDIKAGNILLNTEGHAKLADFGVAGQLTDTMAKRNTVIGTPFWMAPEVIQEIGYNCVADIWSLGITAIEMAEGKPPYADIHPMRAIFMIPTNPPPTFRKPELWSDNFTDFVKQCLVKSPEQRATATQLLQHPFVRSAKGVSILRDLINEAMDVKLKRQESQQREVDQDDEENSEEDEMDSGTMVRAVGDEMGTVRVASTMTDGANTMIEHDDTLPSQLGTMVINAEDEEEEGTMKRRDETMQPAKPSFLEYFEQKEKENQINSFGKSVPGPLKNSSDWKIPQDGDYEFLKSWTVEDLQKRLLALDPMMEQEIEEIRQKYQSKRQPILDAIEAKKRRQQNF
# [7] = target: T1, Serine/threonine-protein kinase 4 (Homo sapiens); conditions: at 1 µM
# [8] = target: T2, Serine/threonine-protein kinase 3 (Homo sapiens) (UniProt Q13188); conditions: at 0.1 µM
# T2 sequence (whole entry): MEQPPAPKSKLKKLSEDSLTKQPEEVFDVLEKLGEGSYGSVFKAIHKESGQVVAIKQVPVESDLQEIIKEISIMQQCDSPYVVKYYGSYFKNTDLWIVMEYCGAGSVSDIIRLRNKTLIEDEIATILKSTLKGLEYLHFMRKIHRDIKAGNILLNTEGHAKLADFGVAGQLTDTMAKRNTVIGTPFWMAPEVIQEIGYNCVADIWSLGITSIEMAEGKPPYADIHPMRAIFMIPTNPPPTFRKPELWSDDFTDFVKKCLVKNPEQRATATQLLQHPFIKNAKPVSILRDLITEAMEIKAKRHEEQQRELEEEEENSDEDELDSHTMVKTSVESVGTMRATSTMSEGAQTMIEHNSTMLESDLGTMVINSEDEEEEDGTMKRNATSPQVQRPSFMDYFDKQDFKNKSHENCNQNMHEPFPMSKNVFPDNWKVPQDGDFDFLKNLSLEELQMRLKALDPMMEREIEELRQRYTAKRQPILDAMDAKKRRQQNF
# [9] = target: T2, Serine/threonine-protein kinase 3 (Homo sapiens); conditions: at 1 µM
# [10] = target: Serine/threonine-protein kinase 26 (Homo sapiens) (UniProt Q9P289); conditions: at 0.1 µM
# [11] = target: Serine/threonine-protein kinase 26 (Homo sapiens) (UniProt Q9P289); conditions: at 1 µM
# [12] = target: Serine/threonine-protein kinase PAK 1 (Homo sapiens) (UniProt Q13153); conditions: at 0.1 µM
# [13] = target: Serine/threonine-protein kinase PAK 1 (Homo sapiens) (UniProt Q13153); conditions: at 1 µM
# [14] = target: Serine/threonine-protein kinase PAK 2 (Homo sapiens) (UniProt Q13177); conditions: at 0.1 µM
# [15] = target: Serine/threonine-protein kinase PAK 2 (Homo sapiens) (UniProt Q13177); conditions: at 1 µM
# [16] = target: Serine/threonine-protein kinase PAK 3 (Homo sapiens) (UniProt O75914); conditions: at 0.1 µM
# [17] = target: Serine/threonine-protein kinase PAK 3 (Homo sapiens) (UniProt O75914); conditions: at 1 µM
# [18] = target: Serine/threonine-protein kinase PAK 6 (Homo sapiens) (UniProt Q9NQU5); conditions: at 0.1 µM;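 note: mean PAK6 inhibition reported from the GSK PKIS screen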
# [19] = target: Serine/threonine-protein kinase PAK 5 (Homo sapiens) (UniProt Q9P286); conditions: at 0.1 µM
# [20] = target: Serine/threonine-protein kinase PAK 5 (Homo sapiens) (UniProt Q9P286); conditions: at 1 µM
# Dual specificity mitogen-activated protein kinase kinase 1 (Homo sapiens), sequence (Q02750 whole entry): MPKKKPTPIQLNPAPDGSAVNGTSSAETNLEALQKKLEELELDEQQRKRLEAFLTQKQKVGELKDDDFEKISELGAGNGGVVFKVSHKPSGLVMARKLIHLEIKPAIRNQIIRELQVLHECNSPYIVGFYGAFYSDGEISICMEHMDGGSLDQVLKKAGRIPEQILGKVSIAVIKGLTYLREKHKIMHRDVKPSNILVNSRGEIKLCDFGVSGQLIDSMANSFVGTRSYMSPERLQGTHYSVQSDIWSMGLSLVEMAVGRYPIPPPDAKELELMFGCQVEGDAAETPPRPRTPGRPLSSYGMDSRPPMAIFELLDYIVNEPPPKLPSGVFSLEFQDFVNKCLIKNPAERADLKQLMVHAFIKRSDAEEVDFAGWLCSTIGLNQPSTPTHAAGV
# Serine/threonine-protein kinase PAK 3 (Homo sapiens), sequence (O75914 whole entry, looked up): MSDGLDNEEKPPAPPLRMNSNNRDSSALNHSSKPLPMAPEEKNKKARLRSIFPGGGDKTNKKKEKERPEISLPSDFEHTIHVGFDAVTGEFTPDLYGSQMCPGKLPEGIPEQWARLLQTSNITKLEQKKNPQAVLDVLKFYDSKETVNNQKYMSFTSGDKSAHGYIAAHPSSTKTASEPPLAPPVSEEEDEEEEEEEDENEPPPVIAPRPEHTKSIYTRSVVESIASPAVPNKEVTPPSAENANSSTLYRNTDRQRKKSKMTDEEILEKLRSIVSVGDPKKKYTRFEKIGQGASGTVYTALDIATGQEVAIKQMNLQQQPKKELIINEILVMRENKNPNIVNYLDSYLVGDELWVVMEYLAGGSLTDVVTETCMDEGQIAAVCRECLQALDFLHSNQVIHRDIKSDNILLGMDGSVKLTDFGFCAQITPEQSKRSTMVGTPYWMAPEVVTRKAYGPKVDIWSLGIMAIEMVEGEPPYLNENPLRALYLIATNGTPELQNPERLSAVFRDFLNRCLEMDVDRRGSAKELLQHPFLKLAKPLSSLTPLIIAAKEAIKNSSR
# Serine/threonine-protein kinase 26 (Homo sapiens), sequence (Q9P289 2-416 limits assumed): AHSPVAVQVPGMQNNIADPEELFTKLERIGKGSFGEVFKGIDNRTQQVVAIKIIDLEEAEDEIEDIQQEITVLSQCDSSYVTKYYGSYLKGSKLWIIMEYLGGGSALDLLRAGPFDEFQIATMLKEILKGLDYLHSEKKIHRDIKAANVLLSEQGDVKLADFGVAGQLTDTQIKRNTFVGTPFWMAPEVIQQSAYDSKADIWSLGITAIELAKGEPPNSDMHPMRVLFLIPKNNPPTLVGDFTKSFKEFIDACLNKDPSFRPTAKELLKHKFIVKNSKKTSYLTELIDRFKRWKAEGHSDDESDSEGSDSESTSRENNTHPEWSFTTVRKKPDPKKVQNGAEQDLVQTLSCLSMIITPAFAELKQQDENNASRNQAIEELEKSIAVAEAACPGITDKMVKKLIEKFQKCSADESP
# Serine/threonine-protein kinase PAK 5 (Homo sapiens), sequence (Q9P286 whole entry, looked up): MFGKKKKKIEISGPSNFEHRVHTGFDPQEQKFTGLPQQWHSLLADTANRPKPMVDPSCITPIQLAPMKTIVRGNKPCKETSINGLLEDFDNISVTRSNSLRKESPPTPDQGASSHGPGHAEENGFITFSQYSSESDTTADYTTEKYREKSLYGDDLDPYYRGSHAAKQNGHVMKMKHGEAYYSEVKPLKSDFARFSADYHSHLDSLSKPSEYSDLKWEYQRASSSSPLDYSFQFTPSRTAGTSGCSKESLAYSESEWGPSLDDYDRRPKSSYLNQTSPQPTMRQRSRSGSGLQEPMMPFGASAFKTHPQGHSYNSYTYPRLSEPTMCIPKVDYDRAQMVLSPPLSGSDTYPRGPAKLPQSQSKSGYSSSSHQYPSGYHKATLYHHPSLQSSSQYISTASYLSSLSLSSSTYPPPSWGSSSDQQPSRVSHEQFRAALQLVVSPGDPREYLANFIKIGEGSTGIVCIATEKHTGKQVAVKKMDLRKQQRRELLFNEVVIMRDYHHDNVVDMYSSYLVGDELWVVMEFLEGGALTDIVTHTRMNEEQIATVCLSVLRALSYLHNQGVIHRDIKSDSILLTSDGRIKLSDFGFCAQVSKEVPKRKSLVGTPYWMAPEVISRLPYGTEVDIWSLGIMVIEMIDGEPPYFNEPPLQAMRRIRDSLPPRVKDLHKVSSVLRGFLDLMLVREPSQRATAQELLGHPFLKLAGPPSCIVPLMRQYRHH
# Serine/threonine-protein kinase PAK 6 (Homo sapiens), sequence (Q9NQU5 whole entry, looked up): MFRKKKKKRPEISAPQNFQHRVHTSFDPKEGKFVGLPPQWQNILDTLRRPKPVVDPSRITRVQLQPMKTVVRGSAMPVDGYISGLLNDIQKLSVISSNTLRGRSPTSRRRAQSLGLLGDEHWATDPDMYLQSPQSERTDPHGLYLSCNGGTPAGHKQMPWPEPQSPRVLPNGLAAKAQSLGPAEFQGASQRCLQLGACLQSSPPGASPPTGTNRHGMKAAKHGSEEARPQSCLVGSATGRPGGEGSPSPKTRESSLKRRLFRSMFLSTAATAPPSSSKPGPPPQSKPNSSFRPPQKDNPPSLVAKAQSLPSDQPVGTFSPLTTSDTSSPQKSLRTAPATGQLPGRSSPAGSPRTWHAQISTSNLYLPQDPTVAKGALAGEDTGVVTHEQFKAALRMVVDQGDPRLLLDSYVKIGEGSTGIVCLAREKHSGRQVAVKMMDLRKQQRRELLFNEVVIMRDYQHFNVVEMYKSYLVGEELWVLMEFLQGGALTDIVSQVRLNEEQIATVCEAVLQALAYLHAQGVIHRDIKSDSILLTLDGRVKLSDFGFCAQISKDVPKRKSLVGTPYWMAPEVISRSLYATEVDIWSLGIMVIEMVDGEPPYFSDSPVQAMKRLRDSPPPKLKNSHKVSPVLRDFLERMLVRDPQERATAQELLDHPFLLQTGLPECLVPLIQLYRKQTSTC
# Mitogen-activated protein kinase kinase kinase kinase 4 (Homo sapiens), sequence (O95819 2-1239 limits assumed): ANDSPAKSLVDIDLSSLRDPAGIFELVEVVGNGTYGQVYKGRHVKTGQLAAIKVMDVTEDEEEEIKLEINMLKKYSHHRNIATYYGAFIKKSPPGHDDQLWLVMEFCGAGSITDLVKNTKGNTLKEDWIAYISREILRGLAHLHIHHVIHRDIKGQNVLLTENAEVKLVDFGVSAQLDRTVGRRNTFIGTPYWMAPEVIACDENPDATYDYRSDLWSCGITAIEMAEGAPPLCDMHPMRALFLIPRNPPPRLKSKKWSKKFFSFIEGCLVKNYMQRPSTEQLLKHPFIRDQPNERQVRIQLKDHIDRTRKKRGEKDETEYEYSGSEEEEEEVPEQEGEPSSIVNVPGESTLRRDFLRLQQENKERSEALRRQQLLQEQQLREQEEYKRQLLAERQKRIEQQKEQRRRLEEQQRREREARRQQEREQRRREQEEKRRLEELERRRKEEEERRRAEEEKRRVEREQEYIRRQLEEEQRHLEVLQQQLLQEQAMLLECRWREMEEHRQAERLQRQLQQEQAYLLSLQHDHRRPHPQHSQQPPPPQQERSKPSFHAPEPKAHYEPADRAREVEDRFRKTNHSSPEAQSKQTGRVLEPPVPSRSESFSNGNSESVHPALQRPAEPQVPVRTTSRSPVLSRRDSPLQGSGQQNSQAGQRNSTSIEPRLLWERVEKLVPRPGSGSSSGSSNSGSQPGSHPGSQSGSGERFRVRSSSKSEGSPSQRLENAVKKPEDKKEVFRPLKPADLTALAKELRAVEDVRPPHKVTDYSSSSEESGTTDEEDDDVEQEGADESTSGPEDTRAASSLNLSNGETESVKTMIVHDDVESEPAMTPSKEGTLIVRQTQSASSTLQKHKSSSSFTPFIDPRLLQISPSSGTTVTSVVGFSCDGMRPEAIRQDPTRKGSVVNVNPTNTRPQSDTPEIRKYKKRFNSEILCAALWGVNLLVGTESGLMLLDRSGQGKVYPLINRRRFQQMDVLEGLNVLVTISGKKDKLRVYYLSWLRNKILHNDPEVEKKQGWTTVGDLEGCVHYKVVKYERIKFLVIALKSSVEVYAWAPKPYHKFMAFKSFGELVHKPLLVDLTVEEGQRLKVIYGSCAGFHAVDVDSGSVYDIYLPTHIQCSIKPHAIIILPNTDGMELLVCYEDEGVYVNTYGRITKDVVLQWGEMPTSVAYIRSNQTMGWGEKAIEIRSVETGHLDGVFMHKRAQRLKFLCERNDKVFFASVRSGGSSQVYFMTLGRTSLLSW
# Serine/threonine-protein kinase PAK 2 (Homo sapiens), sequence (Q13177 whole entry): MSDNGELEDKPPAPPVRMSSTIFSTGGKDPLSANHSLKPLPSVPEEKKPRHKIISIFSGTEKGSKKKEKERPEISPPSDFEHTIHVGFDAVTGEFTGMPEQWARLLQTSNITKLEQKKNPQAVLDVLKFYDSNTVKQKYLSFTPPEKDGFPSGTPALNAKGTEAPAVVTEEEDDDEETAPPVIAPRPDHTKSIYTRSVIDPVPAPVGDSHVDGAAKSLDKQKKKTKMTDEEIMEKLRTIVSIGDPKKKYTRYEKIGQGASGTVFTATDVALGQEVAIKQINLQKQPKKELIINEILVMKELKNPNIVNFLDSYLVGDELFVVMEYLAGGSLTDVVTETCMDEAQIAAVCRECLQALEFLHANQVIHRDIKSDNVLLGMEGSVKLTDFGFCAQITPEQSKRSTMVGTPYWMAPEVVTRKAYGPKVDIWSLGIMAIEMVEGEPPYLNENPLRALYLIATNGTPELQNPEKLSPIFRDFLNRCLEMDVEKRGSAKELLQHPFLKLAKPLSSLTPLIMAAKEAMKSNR
SMILES,inhibition [1] [%],inhibition [2] [%],inhibition [3] [%],inhibition [4] [%],inhibition [5] [%],inhibition [6] [%],inhibition [7] [%],inhibition [8] [%],inhibition [9] [%],inhibition [10] [%],inhibition [11] [%],inhibition [12] [%],inhibition [13] [%],inhibition [14] [%],inhibition [15] [%],inhibition [16] [%],inhibition [17] [%],inhibition [18] [%],inhibition [19] [%],inhibition [20] [%]
ON=C1CCc2cc(-c3nc(C4CCNCC4)[nH]c3-c3ccncc3)ccc21,21.5,0.2,2.1,4.01,18.4,2.4,3.87,1.63,2.8,0.5,-1.63,2.01,2.16,-0.65,-0.29,-0.94,-0.23,0.23,–,–
Cc1cc(Cl)cc2c1NC(=O)C2=NNc1ccc(S(N)(=O)=O)cc1,56.5,3.39,2.09,10,42.5,4.01,7.11,3.69,6.48,0.59,-0.49,0.68,1.71,1.05,0.72,3.63,4.8,2.65,-4.18,-1.19
Cc1nc(-c2ccccc2)n2nc(NCCCN3CCOCC3)ncc12,5.45,2.79,4.46,4.74,5.12,1.32,4,2.92,4.68,–,0.4,2.24,6.68,0.56,0.27,1.98,4.33,-9.04,1.91,1.28
O=C(Nc1ccc(Oc2ccc3[nH]c(NC(=O)c4ccco4)nc3c2)cc1)Nc1cc(C(F)(F)F)ccc1F,5.1,0.55,1.24,0.49,-0.52,-0.01,0.17,-1.13,-0.98,0.66,0.33,-2.95,-0.15,0.17,0.57,-0.21,0.34,2.79,6.4,6.36
C[C@@H](Oc1cc(-n2cnc3ccc(OC[C@@H](O)CO)cc32)sc1C(N)=O)c1ccccc1Cl,4.28,-0.54,0.3,-1.25,2.89,3.22,34.1,2.75,25.7,-0.27,1.05,-2.19,1.45,-2.74,-0.42,-2.28,-0.49,-7.41,-7.17,-4.24
NS(=O)(=O)c1cccc(Nc2cc(-c3ccc(F)cc3)n[nH]2)c1,69.9,5.05,3.82,14.6,59.5,8.09,16.1,7.41,13.4,-0.02,0.86,3.94,8.53,1.36,1.54,3.88,4.82,2.82,10.3,11.7
CN(C)c1cc2c(Nc3ccc4c(cnn4Cc4ccccc4)c3)ncnc2cn1,6.51,3.44,2.77,3.28,4.78,3.03,1.68,4.54,2.67,-1.9,-0.54,6.36,6.67,0.73,0.51,3.07,3.39,4.32,-1.52,-2.02
